Assay outcomes as filed in PubChem BioAssay.
The list is not random: actives were taken first. Their share in the collection is about 3.1%.
EWS-Fli inh – inhibitors of EWS/Fli oncoprotein transcriptional activity; A673 NR0B1-luciferase reporter, viability-normalised; inhibition, % at 12.6 µM; 350,000 compounds, 0.67% hits;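 active means mean inhibition of at least 50% after viability correction, with every replicate also passing that limit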;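 further: firefly luciferase signal divided by Alamar Blue viability fluorescence both relative to DMSO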
EBV LMP1 NFkB – Epstein-Barr LMP1 NF-kappaB reporter inhibition | 350,000 compounds, 0.69% hits | LMP1-induced NF-kappaB luciferase reporter cells, luminescence | AID 504558 | inhibition, % at 12.5 µM; in the data active means inhibition above about 41%
LGR2 antag – Drosophila LGR2 receptor signaling inhibition; HEK293 LGR2, CRE-luciferase, bursicon-stimulated, 4 h; inhibition, % at 9.99 µM; 380,000 compounds, 0.35% hits; AID 720647;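 active means drop in luminescence signal, shown as inhibition above about 50% in the replicate tests, limit read from the data, passing the limit was not always enough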;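 further: agonist challenge used bursicon conditioned medium at about half maximal strength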
TROY NFkB inh – inhibitors of TROY-dependent NF-kB signaling; Q293 LMP1-TROYcd NF-kB luciferase reporter, 4 h; inhibition, % at 10 µM; 360,000 compounds, 0.98% hits; AID 1347056;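 active means compounds whose plate-normalised and pattern-corrected inhibition of the luciferase reporter signal at the single screening dose is 50% or more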
PAX8 reporter – PAX8 transcriptional activity inhibition | inhibition, % at 12.6 µM | RMG-I TPO-luciferase reporter, SteadyGlo, 24 h | 360,000 compounds, 1.2% hits;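 active means mean replicate inhibition at least 60% with every replicate also reaching 60%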;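 further: luciferase light reporting Pax8 driven TPO promoter activity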
TWEAK-Fn14 inh – TWEAK-Fn14 signaling inhibition | TWEAK-stimulated Fn14 reporter cells, luciferase luminescence, 8 h | inhibition, % at 10 µM | 360,000 compounds, 2% hits; in the data active means inhibition above about 50%
Each line names hits and unclear results; the compound was inactive in the other large screens; ! = not confirmed by another sample.

CC(C)c1cn(CC[C@@H]2CC[C@@H](NS(=O)(=O)Cc3ccccc3)[C@H](CO)O2)nn1	none (no result: EBV LMP1 NFkB, TROY NFkB inh, TWEAK-Fn14 inh)
N/C(=N\OC(=O)c1cccc([N+](=O)[O-])c1)c1ccccn1	none
O=C(COc1ccccc1[N+](=O)[O-])Nc1ccc(NC(=O)c2cc3ccccc3o2)cc1	TROY NFkB inh 52
Cc1ccc(C2CC(c3cccs3)=NN2C(=O)CCl)cc1 (stereo not drawn)	EWS-Fli inh 65, TWEAK-Fn14 inh 65
COc1cccc(-c2ccc([C@@H]3[C@H](C#N)N(C(=O)Cc4ccccc4)[C@H]3CO)cc2)c1	none (no result: EBV LMP1 NFkB, TROY NFkB inh, TWEAK-Fn14 inh)
Cc1c(Cl)sn(-c2ccc(Cl)cc2)c1=O	EWS-Fli inh 65
COc1ccc(CNc2nc3ccccc3n2CCN2CCCCC2)cc1	none
CO[C@@H]1CN(C)C(=O)c2ccc(NC(=O)C3CCCCC3)cc2OC[C@@H](C)N(C(=O)Nc2ccc(C(F)(F)F)cc2)C[C@H]1C	none (no result: EBV LMP1 NFkB, TROY NFkB inh, TWEAK-Fn14 inh)
COc1ccc(-c2nc(-c3ccc(NC(=O)c4ccc(Br)o4)cc3)no2)cc1OC	none (no result: EWS-Fli inh, LGR2 antag, PAX8 reporter)
C=CCOc1c(CNc2cccc(C(=O)O)c2)cccc1OC	TWEAK-Fn14 inh 54 (no result: EWS-Fli inh, PAX8 reporter)
c1ccc(CCNc2ccnc3cc4ccccc4cc23)cc1	LGR2 antag 107
COc1ccc(S(=O)(=O)Nc2cccc3c2O[C@@H](CN(C)C(=O)Nc2ccc4c(c2)OCO4)[C@@H](C)CN([C@H](C)CO)C3=O)cc1	none (no result: EBV LMP1 NFkB, TROY NFkB inh, PAX8 reporter, TWEAK-Fn14 inh)
CCc1ccc(C(=O)Nc2nc3ccccc3[nH]2)cc1	EWS-Fli inh 75, EBV LMP1 NFkB 69, LGR2 antag 92, TROY NFkB inh 80, PAX8 reporter 76, TWEAK-Fn14 inh 98
CCC(=O)N(C)C[C@@H]1Oc2cc(-c3ccccc3)ccc2S(=O)(=O)N([C@@H](C)CO)C[C@@H]1C	none (no result: EBV LMP1 NFkB, TROY NFkB inh, PAX8 reporter, TWEAK-Fn14 inh)
CO[C@H]1CN(C)C(=O)c2ccc(NC(=O)c3cc(C)on3)cc2OC[C@@H](C)N(C)C[C@H]1C	none (no result: EBV LMP1 NFkB, TROY NFkB inh, TWEAK-Fn14 inh)
COc1ccc(Nc2ccnc3ccccc23)cc1	none (no result: EWS-Fli inh, LGR2 antag, PAX8 reporter)
O=C(Nc1ccc(Cl)cc1)N1CCSCC1	none (no result: EWS-Fli inh, LGR2 antag, PAX8 reporter)
COc1ccc(NC(=O)Nc2ccc3c(c2)CC(=O)N([C@H](C)CO)C[C@@H](C)[C@@H](CN(C)Cc2ccc(Oc4ccccc4)cc2)O3)cc1	PAX8 reporter 103 (no result: EBV LMP1 NFkB, TROY NFkB inh, TWEAK-Fn14 inh)
Cc1ccccc1-c1ccc2c(c1)O[C@@H](CN(C)C(=O)C1CC1)[C@@H](C)CN([C@H](C)CO)S2(=O)=O	none (no result: EBV LMP1 NFkB, TROY NFkB inh, PAX8 reporter, TWEAK-Fn14 inh)
O=C(Nc1cccc(N2C(=O)C=CC2=O)c1)c1cccs1	PAX8 reporter 66
O=C(c1ccc(Cl)cc1)c1cc([N+](=O)[O-])ccc1N1CCOCC1	EWS-Fli inh 59
CCCN(CCC)c1ncnc2c1cnn2-c1ccc(OC)cc1	TROY NFkB inh 62, TWEAK-Fn14 inh 53 (no result: EWS-Fli inh, LGR2 antag, PAX8 reporter)
CCCC(=O)N1CCCC(c2cc(C(=O)Nc3ccccc3)no2)C1 (stereo not drawn)	LGR2 antag 82, TROY NFkB inh 83, TWEAK-Fn14 inh 95 (no result: EBV LMP1 NFkB)
CS(=O)(=O)Nc1ccccc1C(=O)NCC1(N2CCCCC2)CCCCC1	EBV LMP1 NFkB 47
CN(C)CCCNC(=O)[C@@H]1[C@@H](CO)[C@@H]2Cn3c(cccc3=O)[C@H]1N2CC1CC1	none (no result: EBV LMP1 NFkB, TROY NFkB inh, PAX8 reporter, TWEAK-Fn14 inh)
Cc1cc(N2CCN(c3nc(-c4ccccc4)cs3)CC2)c2ccccc2n1	TWEAK-Fn14 inh 66
COc1ccc(CNC(=O)Cn2nc(C(F)(F)F)c3c2CCC3)cc1	none (no result: EWS-Fli inh, LGR2 antag)
COc1cc(NCCCCCCN)c2ncccc2c1OC	EBV LMP1 NFkB 56
COc1ccc(C(=O)Nc2nc3ccccc3[nH]2)cc1OC	none (no result: PAX8 reporter)
C=CCNc1ncnc2c1cnn2-c1ccc(OC)cc1	none (no result: EWS-Fli inh, LGR2 antag, PAX8 reporter)
C[C@@H]1CN([C@@H](C)CO)S(=O)(=O)c2ccc(C#Cc3ccccc3)cc2O[C@H]1CN(C)S(C)(=O)=O	none (no result: EBV LMP1 NFkB, TROY NFkB inh, TWEAK-Fn14 inh)
NC(=O)[C@H]1CC2(CC(c3cccc(NC(=O)COc4ccc(Cl)cc4)c3)=NO2)CN1C(=O)C(c1ccccc1)c1ccccc1 (stereo partly drawn)	PAX8 reporter 89, TWEAK-Fn14 inh 57
O=C(NCC[C@H]1CC[C@@H](NS(=O)(=O)c2ccc(F)cc2)[C@@H](CO)O1)c1ccc2c(c1)OCO2	none (no result: EBV LMP1 NFkB, TROY NFkB inh, TWEAK-Fn14 inh)
Cc1ccc(-c2nc(N/N=C/c3ccncc3)c3ccccc3n2)cc1	TWEAK-Fn14 inh 76 (no result: EWS-Fli inh, LGR2 antag, PAX8 reporter)
CCOC(=O)c1c(C)c2c(=O)[nH]cnc2n1-c1ccccc1	TWEAK-Fn14 inh 63
C[C@@H]1CCCCO[C@@H](CN(C)S(=O)(=O)c2ccc(Cl)cc2)[C@H](C)CN([C@H](C)CO)C(=O)c2cc(NS(=O)(=O)c3ccc(F)cc3)ccc2O1	PAX8 reporter 81 (no result: EBV LMP1 NFkB, TROY NFkB inh, TWEAK-Fn14 inh)
COC(=O)c1nn(-c2ccc(-c3ccccc3)cc2)cc1O	TWEAK-Fn14 inh 81 (no result: EWS-Fli inh, LGR2 antag, PAX8 reporter)
CSc1ccc(C2NN=C(c3ccccc3)S2)cc1 (stereo not drawn)	LGR2 antag 83.9, TROY NFkB inh 51.5, TWEAK-Fn14 inh 77.3
CCN(CC)S(=O)(=O)c1ccc(N=NC2=C(O)CCCC2=O)cc1	EBV LMP1 NFkB 63
CC(C)(C)OC(=O)NCCCCCc1cn([C@@H](CO)C(=O)NCCCCCCCCCCC(=O)N2CCN(C(=O)OC(C)(C)C)CC2)nn1	TROY NFkB inh 73, TWEAK-Fn14 inh 103 (no result: LGR2 antag)
CC(Nc1cccc2ccccc12)C(=O)N/N=C/c1ccc([N+](=O)[O-])cc1 (stereo not drawn)	TWEAK-Fn14 inh 100 (no result: EWS-Fli inh)
CCOCCCn1c(SCC(=O)Nc2ccccc2)nc2ccccc2c1=O	none
CO[C@@H](CN(C)C(=O)c1cnccn1)[C@@H](C)CN([C@H](C)CO)S(=O)(=O)c1ccc(Cl)cc1	none (no result: EBV LMP1 NFkB, TROY NFkB inh, PAX8 reporter, TWEAK-Fn14 inh)
Cc1noc(C)c1NC(=O)Nc1ccc2c(c1)C(=O)N([C@H](C)CO)C[C@@H](C)[C@@H](CN(C)C(=O)Nc1ccccc1)O2	none (no result: EBV LMP1 NFkB, TROY NFkB inh, PAX8 reporter, TWEAK-Fn14 inh)
CCOC(=O)Oc1c(OC)cc(C(=O)O[C@@H]2C[C@@H]3CN4CCc5c([nH]c6cc(OC)ccc56)[C@H]4C[C@@H]3[C@H](C(=O)OC)[C@H]2OC)cc1OC	EBV LMP1 NFkB 45.8, PAX8 reporter 74.9
C[C@@H]1CN([C@H](C)CO)C(=O)c2cc(-c3ccccc3F)cnc2O[C@@H]1CN(C)C(=O)c1cnccn1	none (no result: EBV LMP1 NFkB, TROY NFkB inh, TWEAK-Fn14 inh)
COc1ccccc1CCC(=O)Nc1nc2ccccc2[nH]1	TWEAK-Fn14 inh 50 (no result: EWS-Fli inh, LGR2 antag)
Cc1ccc(Nc2nc(-c3cccnc3)nc3ccccc23)cc1	EWS-Fli inh 58
Nc1ncnc2c1ncn2[C@@H]1O[C@H](CO)[C@@H](O)[C@@H]1O	none
CN(C)CC#Cc1ccc([C@@H]2[C@@H](CO)N3CCCCN(CC4CC4)C[C@@H]23)cc1	none (no result: EBV LMP1 NFkB, TROY NFkB inh, TWEAK-Fn14 inh)
CC1=CC(C)(C)Nc2ccc(OC(=O)CCN3C(=O)c4ccccc4C3=O)cc21	TWEAK-Fn14 inh 96 (no result: LGR2 antag)
Oc1ccccc1C1NN=C(c2ccccc2)S1 (stereo not drawn)	TWEAK-Fn14 inh 55.5
Cc1ccc(C(=O)O)cc1NS(=O)(=O)c1ccc2ccccc2c1	none
COc1ccc(NC(=O)N(C)C[C@@H]2OCCCC[C@H](C)Oc3ccc(NC(=O)Nc4ccc(F)cc4)cc3C(=O)N([C@H](C)CO)C[C@@H]2C)cc1	none (no result: EBV LMP1 NFkB, TROY NFkB inh, TWEAK-Fn14 inh)
